High-throughput results deposited in PubChem BioAssay by National Center for Advancing Translational Sciences (NCATS).
In the library only some 19% were active in any assay of this set; here they are far more common.
DT40 TDP1 no CPT – qHTS for Inhibitors of human tyrosyl-DNA phosphodiesterase 1 (TDP1): qHTS in cells in absence of CPT; DT40 Tdp1-/- hTDP1 cells, no CPT, ATP luminescence, 48 h; Potency, µM (titrated, usually from 46.2 µM), inactives show at the highest dose activity change, negative = growth inhibition, actives largely listed as inhibitors; 420,000 tested, 15% active; AID 686978, 2013; further: potency means the concentration at half of the fitted maximal effect; on the % scale 0 is the no-effect control and ±100 the full control effect; nearly all actives have a fitted effect of over 55% in size
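Readout: luminescence from CellTiter-Glo after 30 min in the dark at RT. Cells: DT40 Tdp1-/- with stable hTDP1, 400/well. Exposure: compounds alone, ≥48 hr, 37 °C.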
TDP1 cell CPT – DT40-hTDP1 cell growth loss with CPT. chicken DT40 Tdp1-/-;hTDP1 cells + 20 nM CPT, ATP luminescence, 48 h. Potency, µM (titrated, usually from 46.2 µM), for the others: top-dose activity change, negative = growth inhibition, most hits filed as inhibitors. 420,000 tested, 12% active. AID 686979; further: potency means the concentration at half of the fitted maximal effect; on the % scale 0 is the no-effect control and ±100 the full control effect; nearly all actives have a fitted effect of over 55% in size
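Chicken DT40 Tdp1-/- cells complemented with human TDP1, 400 cells/well, exposed to compounds plus 20 nM camptothecin for at least 48 h at 37 C; viability read as ATP content by CellTiter-Glo luminescence.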
IL1B secr inh – blocks inflammasome-driven IL-1 beta release; THP-1 LPS/ATP IL-1B secretion, AlphaLISA, 16 h; active compounds read low; activity change, % at 57.5 µM; 360,000 tested, 4.7% active; AID 743279; in the data active means activity change below about -50%; inconclusive means mostly about -30% to -49%; further: on the % scale 0 is the no-effect control and ±100 the full control effect
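Secreted IL-1B measured by AlphaLISA bead assay after 16 h compound exposure of THP-1 cells; compounds (final up to 57.5 uM) added 1 h before LPS (250 ng/mL) and ATP (1.25 mM) stimulation; lower signal means less secretion.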
MCF10A rerep – induces DNA re-replication in MCF 10a normal breast cells. 350,000 tested, 2.9% active. MCF 10A DNA re-replication, Hoechst nuclear intensity, 48 h. Potency, µM (highest dose often 46.1 µM), without a hit: at the top dose activity, positive = re-replication, actives largely listed as activators. AID 624296; further: potency means the concentration at half of the fitted maximal effect; % of control where 0% means no effect; nearly all actives have a fitted effect of over 50% in size
Chronic BCR inh – blocks chronic active B-cell receptor signaling; Potency, µM (doses to about 46.1 µM), for the others: top-dose activity change, negative = inhibition, actives largely listed as inhibitors; ABC-DLBCL IkBa-CBG/CBR reporter, luminescence ratio, 4 h; 340,000 tested, 0.05% active; active means well fitted inhibition curve with a large enough effect in the signal ratio, with a control signal flat, not every such curve was filed as active; inconclusive means small, poorly fitted or top-dose-only effect, or effect the other way, or a change in a side signal; the % refers to the signal ratio;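 further: potency means the concentration at half of the fitted maximal effect; plate controls were basal doxycycline-induced cells for no effect and cells given 10 µM MG132 for full effect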
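Doxycycline induced both beetle luciferases in TMD8 lymphoma cells; IKK-driven degradation limits the IkappaBalpha-fused green signal, while red luminescence normalises for cell number and nonspecific effects. Compounds tested up to 46 uM, 4 hrs.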
SW480 rerep – DNA re-replication induction in SW480 cells. SW480 DNA re-replication, Hoechst DNA content imaging, 48 h. Potency, µM (series often up to 46.1 µM), without a hit: top-dose re-replication activation, most hits filed as activators. 340,000 tested, 1.8% active; further: potency means the concentration at half of the fitted maximal effect; % of control where 0% means no effect; nearly all actives have a fitted effect of over 55% in size
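Cells (250 per well) received 23 nL compound or DMSO by pin tool and were kept 48 hr at 37 C, 5% CO2. Nuclei were then stained with Hoechst for 40 min and scanned for DNA content.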
Active calls of the source: *; i = inactive; ? = inconclusive; . = no result shown; [ ] = remark or other dose. Unless noted, the call rests on the fitted dose curve; in most records, active means well fitted curve in the direction sought with a large enough effect; inconclusive means small, poorly fitted or top-dose-only effect, or another doubt; inactive means no such curve, though single readings can be large; an effect the other way counts as inactive or inconclusive.

SMILES	DT40 TDP1 no CPT	TDP1 cell CPT	IL1B secr inh	MCF10A rerep	Chronic BCR inh	SW480 rerep
CCOC(=O)C1CCN(C(=O)c2ccc3c(c2)sc2nc(-c4ccc(OCC)cc4)cn23)CC1	6.5µM*	7.3µM*	.	.	.	.
Clc1cccc(Cl)c1CNc1ccc(N2CCCC2)cc1	16µM*	6.5µM*	?	-20%	?	?
O=C(Nc1ccc(Br)cc1Cl)c1cnn2c1NC(=C1CC1)C=C2C(F)F	-6%	-5%	.	.	.	.
CC(=O)c1cccc(NC(=O)CN2C(=O)NC3(CCCCCCC3)C2=O)c1	-28%	?	10	?	-6%	-3%
Cc1nc(NC(=O)c2cccc(Cl)c2)sc1C(=O)N1CCCCC1	18µM*	18µM*	?	-3%	?	-2%
CCN(CC)CCNC(=O)c1cc(Nc2ccc(OC)c(OC)c2)nc2ccccc12	11%	-25%	-58*	0%	0%	29%
CCCOc1ccccc1NC(=O)c1c(-c2ccccc2)noc1C	8.2µM*	?	30	0%	11%	2%
COc1cc(/C=C2\N=C(C)OC2=O)cc(Cl)c1OC(C)=O	?	15µM*	17	-4%	-1%	2%
COC(=O)c1sc(NC(=O)COc2cccc3ccccc23)nc1C	?	-26%	0	18µM*	?	-3%
Cc1cc2oc3ccc(NCCCN4CCOCC4)cc3c(=O)c2cc1C	13µM*	10µM*	-6	21%	.	0%
COc1ccc(C(=O)OCCN2C(=O)c3ccccc3C2=O)cc1	-13%	-27%	2	-3%	0%	-6%
Cc1cc2oc3ccc(NCCCn4ccnc4)cc3c(=O)c2cc1C	15µM*	?	14	?	.	?
COc1ccc(CNC(=O)CN(c2ccccc2OC)S(=O)(=O)c2cccs2)cc1	?	16µM*	-4	-5%	-4%	-7%
CCCCCCNS(=O)(=O)c1ccc(NC(=O)C2CCCO2)cc1 (stereo not drawn)	10µM*	9.2µM*	6	2%	-5%	-7%
CCCC(=O)Nc1ccc2nc(C)n(Cc3ccccc3Cl)c(=O)c2c1	-14%	-14%	-13	8%	-5%	-13%
COC(=O)C1=CN(CC2CCCO2)C=C(C(=O)OC)C1c1ccsc1 (stereo not drawn)	2%	12%	-10	6%	1%	-19%
Cc1nn(Cc2ccc(Cl)cc2)c(=O)n1N(C)c1ncc(C(F)(F)F)cc1Cl	21µM*	21µM*	5	?	?	-1%
Cc1ccccc1CN(C)C1CCN(C)CC1	1%	1%	-1	8%	-3%	-5%
O=C([C@@H]1CC=C[C@@H]2CCN(C3CC3)C(=O)[C@@H]21)N1CCN(c2ccccc2)CC1	4%	-9%	18	-26%	.	-28%[9.22 µM]
CN(c1ccc(OCC(=O)Nc2nc3ccccc3s2)cc1)S(=O)(=O)c1ccccc1	5%	-28%	-8	7%	-2%	-10%
CCC(=O)N1CCc2cc(S(=O)(=O)CCC(=O)N3CCN(c4ccc(C(C)=O)cc4)CC3)ccc21	7.3µM*	18µM*	2	1%	-3%	1%
COc1ccc(COc2cc(-c3cccc(OC)c3)nc3ccc(NC(=O)c4ccc(OC)cc4)cc23)cc1	3.3µM*	2.6µM*	80	2.3µM*	?	4.1µM*
O=C1c2ccccc2/C(=C\c2ccc3[nH]ccc3c2)N1c1ccccc1	?	?	4	14%	?	5%
O=S(=O)(NC1c2cccc3cccc(c23)C1N1CCNCC1)c1ccc(Cl)cc1 (stereo not drawn)	12µM*	13µM*	-60*	6%	?	-2%
CCOc1ccccc1NC(=O)c1ccc(F)c(S(=O)(=O)N2CCC3(CC2)OCCO3)c1	-23%	-17%	-16	-4%	-6%	-1%
SMILES	DT40 TDP1 no CPT	TDP1 cell CPT	IL1B secr inh	MCF10A rerep	Chronic BCR inh	SW480 rerep
CC1(C)Oc2ccc(C(=O)Nc3ccccc3)cc2N(CC#N)C1=O	-26%	4%	-7	-17%	2%	-2%
Cc1ccc(-n2c(=O)c3c(cnn3C)n(CC(=O)Nc3c(C)cccc3C)c2=O)cc1	-10%	-10%	.	.	.	.
Cc1onc(-c2c(Cl)cccc2Cl)c1C(N)=S	-21%	-24%	55	-13%	2%	18%
N#CC(C#N)=CC1=C2OC(c3ccccc3)=CC(c3ccccc3)=C2CCC1	13µM*	26µM*	-10	?	?	?
CCOc1ccc(-n2nc3ccc(NC(=O)c4ccc(-c5cccc(Cl)c5)o4)cc3n2)cc1	-13%	0%	.	.	.	.
CCN(CC)S(=O)(=O)c1cccc(C(=O)N/N=C/c2cccc(O)c2O)c1	4.6µM*	3.7µM*	0	1%	?	?
COC(=O)[C@]12CCCCC=C1N(CCc1ccc(OC)c(OC)c1)C(=O)[C@H](CC(=O)NCc1cccc(C(F)(F)F)c1)C2	16µM*	?	-5	.	.	.
CCc1nc2ccc(C(=O)N(CC)CCN(C)C)cn2c1N(CC)CCOC	6%	5%	7	.	.	.
COc1cc(/C=N/NC(=S)NC2CC3CC2C2C=CCC32)ccc1O (stereo not drawn)	15µM*	?	-14	-4%	?	?
COC(=O)c1ccc(O)cc1	3%	14%	9	-8%	3%	-4%
NC(=O)CC(NC(=O)c1ccccc1)c1ccc(NC2CCCCCCC2)c([N+](=O)[O-])c1 (stereo not drawn)	23µM*	23µM*	-12	-9%	-3%	3%
COc1ccc(OC)c(NC(=O)C2=C(C)C(=O)OC23CCN(C(C)C)CC3)c1	?	-28%	.	.	.	.
